Source: PubChem BioAssay AID1159580 (chemical genetic matrix, 2015)
Where “and” joins values, the source holds several entries; their conditions need not be identical. Identical values can stand only once. In all, about 5,500 compounds went through this assay and about 2,000 (36%) were called active. Roughly 18% stayed inconclusive and do not appear here. The list shows a part of the results. A number with no mark means an inactive call. Cut-off read from the data, not from the text of the source: active = normalized growth mostly below about 0.91 (no sharp cut-off); inconclusive = no clear call, values can overlap the other calls; inactive = mostly above about 0.92.

Test: chemical genetic growth profiling, strain panel (AID 1159580);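 note: tested at 20 µM; growth read once vehicle control cultures reached saturation at 30 °C; 1 = growth at the plate median or of vehicle wells; lower values mean less growth of the strain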
Settings: S. cerevisiae deletion strains, growth OD

Compound: O=C1CN(/N=C\c2ccc([N+](=O)[O-])o2)C(=O)N1
- normalized growth (locus YAL013W, strain DEP1, active compounds read low): 0.993
- normalized growth (locus YAL021C, strain ccr4, active compounds read low): 0.98
- normalized growth (locus YAL026C, strain drs2, active compounds read low): 0.956
- normalized growth (locus YAL030W, strain snc1, active compounds read low): 0.986
- normalized growth (locus YBL061C, strain skt5, active compounds read low): 0.987
- normalized growth (locus YBR009C, strain hhf1, active compounds read low): 0.977
- normalized growth (locus YBR021W, strain FUR4, active compounds read low): 0.997
- normalized growth (locus YBR023C, strain chs3, active compounds read low): 0.982
- normalized growth (locus YBR171W, strain sec66, active compounds read low): 0.982
- normalized growth (locus YBR229C, strain ROT2, active compounds read low): 1.01
- normalized growth (locus YBR231C, strain swc5, active compounds read low): 0.977
- normalized growth (locus YBR279W, strain paf1, active compounds read low): 0.97
- normalized growth (locus YCL011C, strain gbp2, active compounds read low): 0.964
- normalized growth (locus YCL016C, strain dcc1, active compounds read low): 0.99
- normalized growth (locus YCL029C, strain bik1, active compounds read low): 1.01
- normalized growth (locus YCL061C, strain MRC1, active compounds read low): 0.986
- normalized growth (locus YCL069W, strain vba3, active compounds read low): 0.956
- normalized growth (locus YCR088W, strain abp1, active compounds read low): 0.966
- normalized growth (locus YDL005C, strain med2, active compounds read low): 0.967
- normalized growth (locus YDL035C, strain GPR1, active compounds read low): 0.978
- normalized growth (locus YDL040C, strain nat1, active compounds read low): 0.97
- normalized growth (locus YDL074C, strain BRE1, active compounds read low): 0.914
- normalized growth (locus YDL101C, strain DUN1, active compounds read low): 0.995
- normalized growth (locus YDL134C, strain PPH21, active compounds read low): 1
- normalized growth (locus YDL185W, strain tfp1, active compounds read low): 0.99
- normalized growth (locus YDL192W, strain arf1, active compounds read low): 0.991
- normalized growth (locus YDR001C, strain nth1, active compounds read low): 0.975
- normalized growth (locus YDR069C, strain doa4, active compounds read low): 0.94
- normalized growth (locus YDR101C, strain arx1, active compounds read low): 0.976
- normalized growth (locus YDR137W, strain rgp1, active compounds read low): 1.02
- normalized growth (locus YDR150W, strain NUM1, active compounds read low): 1
- normalized growth (locus YDR159W, strain sac3, active compounds read low): 0.954
- normalized growth (locus YDR162C, strain NBP2, active compounds read low): 0.99
- normalized growth (locus YDR195W, strain ref2): 0.979
- normalized growth (locus YDR297W, strain sur2, active compounds read low): 0.983
- normalized growth (locus YDR318W, strain mcm21, active compounds read low): 0.973
- normalized growth (locus YDR334W, strain swr1, active compounds read low): 0.976
- normalized growth (locus YDR335W, strain msn5, active compounds read low): 0.986
- normalized growth (locus YDR388W, active compounds read low): 0.995
- normalized growth (locus YDR392W, strain spt3, active compounds read low): 0.68 (active)
- normalized growth (locus YDR502C, strain sam2, active compounds read low): 0.974
- normalized growth (locus YEL003W, strain gim4, active compounds read low): 0.942
- normalized growth (locus YEL037C, strain rad23, active compounds read low): 0.963
- normalized growth (locus YEL061C, strain CIN8 (second series), active compounds read low): 0.969
- normalized growth (locus YEL061C, strain CIN8, active compounds read low): 0.996
- normalized growth (locus YER015W, strain faa2, active compounds read low): 0.961
- normalized growth (locus YER016W, strain bim1, active compounds read low): 0.96
- normalized growth (locus YER110C, active compounds read low): 0.99
- normalized growth (locus YER111C, strain swi4, active compounds read low): 0.981
- normalized growth (locus YER155C, strain BEM2 (second series), active compounds read low): 0.854 (active)
- normalized growth (locus YER155C, strain BEM2, active compounds read low): 0.998
- normalized growth (locus YER167W, strain BCK2, active compounds read low): 0.985
- normalized growth (locus YFR010W, strain ubp6, active compounds read low): 0.942
- normalized growth (locus YGL078C, strain dbp3, active compounds read low): 0.977
- normalized growth (locus YGL086W, strain mad1, active compounds read low): 0.977
- normalized growth (locus YGL167C, strain pmr1, active compounds read low): 0.983
- normalized growth (locus YGL173C, strain kem1, active compounds read low): 0.987
- normalized growth (locus YGL227W, strain vid30, active compounds read low): 0.979
- normalized growth (locus YGL240W, strain doc1, active compounds read low): 0.922
- normalized growth (locus YGL248W, strain PDE1, active compounds read low): 1
- normalized growth (locus YGL253W, strain hxk2, active compounds read low): 0.976
- normalized growth (locus YGR078C, strain PAC10, active compounds read low): 0.975
- normalized growth (locus YGR135W, strain pre9, active compounds read low): 0.963
- normalized growth (locus YGR229C, strain SMI1, active compounds read low): 0.958
- normalized growth (locus YGR252W, strain gcn5, active compounds read low): 0.804
- normalized growth (locus YHR013C, strain ard1, active compounds read low): 0.942
- normalized growth (locus YHR027C, strain rpn1, active compounds read low): 0.985
- normalized growth (locus YHR030C, strain SLT2, active compounds read low): 0.991 and 0.902
- normalized growth (locus YHR079C, strain IRE1 (second series), active compounds read low): 0.989
- normalized growth (locus YHR079C, strain IRE1, active compounds read low): 0.91
- normalized growth (locus YHR094C, strain hxt1, active compounds read low): 0.999
- normalized growth (locus YHR129C, strain ARP1, active compounds read low): 1
- normalized growth (locus YHR142W, strain chs7, active compounds read low): 0.946
- normalized growth (locus YHR200W, strain rpn10, active compounds read low): 0.985
- normalized growth (locus YIL066C, strain RNR3, active compounds read low): 1.01
- normalized growth (locus YIL073C, strain SPO22, active compounds read low): 0.969
- normalized growth (locus YIL125W, strain kgd1, active compounds read low): 0.987
- normalized growth (locus YIR030C, strain dcg1, active compounds read low): 0.994
- normalized growth (locus YJL092W, strain hpr5, active compounds read low): 0.971
- normalized growth (locus YJL095W, strain BCK1 (second series), active compounds read low): 0.982
- normalized growth (locus YJL095W, strain BCK1, active compounds read low): 0.969 and 0.892
- normalized growth (locus YJL115W, strain asf1, active compounds read low): 0.951
- normalized growth (locus YJL129C, strain trk1, active compounds read low): 0.968
- normalized growth (locus YJL134W, strain LCB3, active compounds read low): 1
- normalized growth (locus YJL154C, strain vps35, active compounds read low): 0.971
- normalized growth (locus YJL164C, strain tpk1, active compounds read low): 0.957
- normalized growth (locus YJL166W, strain qcr8, active compounds read low): 0.964
- normalized growth (locus YJL168C, strain set2, active compounds read low): 0.989
- normalized growth (locus YJL187C, strain SWE1 (second series), active compounds read low): 1.01
- normalized growth (locus YJL187C, strain SWE1, active compounds read low): 0.973
- normalized growth (locus YJR043C, strain POL32, active compounds read low): 0.979
- normalized growth (locus YJR066W, strain TOR1, active compounds read low): 0.87
